Experimental data taken from the supplement of paper PMC10037445.
Whole data set: some 2,900 compounds, median “NF-kB SEAP reporter activity, fold change vs agonist alone” near 0.99, cut for the highest 2% near 2.6. Only a selection was taken, and the highest values are over-represented in it overall.

How the values were obtained:
[1] = system: RAW-Dual; assay: NF-kB SEAP reporter activity, fold change vs agonist alone; higher = enhanced NF-kB activity
Method in brief: (§1)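 Reporter activity is given as fold change relative to agonist-alone wells. To measure it, 50 nL of library stock was pin-tooled onto RAW-Dual macrophages (50,000 cells/well, DMEM, 384-well plates), a PRR agonist followed 1 h later, and cells stayed at 37 °C, 5% CO2. Twenty hours on, supernatant was assayed for IRF (QuantiLuc luminescence) and NF-κB (QuantiBlue, 620 nm absorbance), and wells under 70% of agonist-control IncuCyte confluency in both mask sets were marked cytotoxic.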

[2] = system: RAW-Dual; assay: NF-kB SEAP reporter activity, fold change vs agonist alone; cytotoxicity flag (confluency mask): not cytotoxic; library stock concentration (final ~1000-fold dilution): 10 mM; higher = enhanced NF-kB activity
Method in brief: as §1

[3] = system: RAW-Dual; assay: NF-kB SEAP reporter activity, fold change vs agonist alone; cytotoxicity flag (confluency mask): cytotoxic (confluency <70% of control); library stock concentration (final ~1000-fold dilution): 10 mM; higher = enhanced NF-kB activity
Method in brief: as §1

[4] = system: RAW-Dual; assay: NF-kB SEAP reporter activity, fold change vs agonist alone; cytotoxicity flag (confluency mask): not cytotoxic; library stock concentration (final ~1000-fold dilution): 2 mM; higher = enhanced NF-kB activity
Method in brief: as §1

[5] = library stock concentration (final ~1000-fold dilution): 10 mM, cytotoxicity flag (confluency mask): not cytotoxic, agonist: Imiquimod (TLR7) […]
[6] = library stock concentration (final ~1000-fold dilution): 10 mM, cytotoxicity flag (confluency mask): not cytotoxic, agonist: MPLA (TLR4) […]
[7] = agonist: ODN 1826 (TLR9) 0.5 ug/mL
[8] = agonist: Pam2CSK4 (TLR2/6) 0.1 ug/mL
[9] = agonist: Pam3CSK4 (TLR2/1) 0.1 ug/mL
[10] = library stock concentration (final ~1000-fold dilution): 10 mM, cytotoxicity flag (confluency mask): cytotoxic (confluency <70% of control), agonist: Imiquimod (TLR7) […]
[11] = library stock concentration (final ~1000-fold dilution): 10 mM, cytotoxicity flag (confluency mask): cytotoxic (confluency <70% of control), agonist: MPLA (TLR4) […]

SMILES: N#CC(C#N)=Cc1ccc(O)c(O)c1
- NF-kB SEAP reporter activity [1, 5]: 0.89
- NF-kB SEAP reporter activity [1, 6]: 1.33
- NF-kB SEAP reporter activity ([2]; agonist: LPS (TLR4) 0.1 ug/mL): 1.19
- NF-kB SEAP reporter activity [2, 7]: 0.619
- NF-kB SEAP reporter activity [2, 8]: 0.821
- NF-kB SEAP reporter activity [2, 9]: 0.937

SMILES: CC(C)(C)c1cc(C=C(C#N)C#N)cc(C(C)(C)C)c1O
- NF-kB SEAP reporter activity [1, 10]: 1.7
- NF-kB SEAP reporter activity [1, 11]: 2.56
- NF-kB SEAP reporter activity ([3]; agonist: LPS (TLR4) 0.1 ug/mL): 5.32
- NF-kB SEAP reporter activity [3, 7]: 1.32
- NF-kB SEAP reporter activity [3, 8]: 0.729
- NF-kB SEAP reporter activity [3, 9]: 1.48

SMILES: CC(C)(C)c1cc(C=C(C#N)C#N)cc(Br)c1O
- NF-kB SEAP reporter activity [1, 10]: 2.04
- NF-kB SEAP reporter activity [1, 11]: 2.25
- NF-kB SEAP reporter activity ([3]; agonist: LPS (TLR4) 0.1 ug/mL): 2.48
- NF-kB SEAP reporter activity [3, 7]: 1.29
- NF-kB SEAP reporter activity [3, 8]: 0.571
- NF-kB SEAP reporter activity [3, 9]: 0.667

SMILES: CN1C(=O)C23CC4(C56CC78SSC(CO)(C(=O)N7C5Nc5ccccc56)N(C)C8=O)c5ccccc5NC4N2C(=O)C1(CO)SS3 (stereo not drawn)
- NF-kB SEAP reporter activity [1, 10]: 0.117
- NF-kB SEAP reporter activity [1, 11]: 0.183
- NF-kB SEAP reporter activity ([3]; agonist: LPS (TLR4) 0.1 ug/mL): 0.372
- NF-kB SEAP reporter activity [3, 7]: 0.141
- NF-kB SEAP reporter activity [3, 8]: 0.0829
- NF-kB SEAP reporter activity [3, 9]: 0.196

SMILES: CCc1c2c(nc3ccccc13)-c1cc3c(c(=O)n1C2)COC(=O)C3(O)CC (stereo not drawn)
- NF-kB SEAP reporter activity [1, 11]: 1.62
- NF-kB SEAP reporter activity ([3]; agonist: LPS (TLR4) 0.1 ug/mL): 0.384
- NF-kB SEAP reporter activity [3, 7]: 2.29
- NF-kB SEAP reporter activity [3, 8]: 0.788
- NF-kB SEAP reporter activity [3, 9]: 0.641

SMILES: CCC1(O)C(=O)OCc2c1cc1n(c2=O)Cc2cc3ccccc3nc2-1 (stereo not drawn)
- NF-kB SEAP reporter activity ([1]; library stock concentration (final ~1000-fold dilution): 2 mM, cytotoxicity flag (confluency mask): not cytotoxic, agonist: Imiquimod (TLR7) […]): 1.45
- NF-kB SEAP reporter activity ([1]; library stock concentration (final ~1000-fold dilution): 2 mM, cytotoxicity flag (confluency mask): not cytotoxic, agonist: MPLA (TLR4) […]): 1.83
- NF-kB SEAP reporter activity ([4]; agonist: LPS (TLR4) 0.1 ug/mL): 4.12
- NF-kB SEAP reporter activity [4, 7]: 1.47
- NF-kB SEAP reporter activity [4, 8]: 1.05
- NF-kB SEAP reporter activity [4, 9]: 1.74

SMILES: C=CC1CN2CCC3(C(=O)Nc4ccccc43)C2CC1/C(=C\OC)C(=O)OC (stereo not drawn)
- NF-kB SEAP reporter activity [1, 5]: 0.91
- NF-kB SEAP reporter activity [1, 6]: 1.1
- NF-kB SEAP reporter activity ([2]; agonist: LPS (TLR4) 0.1 ug/mL): 0.951
- NF-kB SEAP reporter activity [2, 7]: 0.904
- NF-kB SEAP reporter activity [2, 8]: 0.882
- NF-kB SEAP reporter activity [2, 9]: 0.928

SMILES: CC(=O)O.Cc1cc2c(C(C)C)c(O)c(O)c(C=O)c2c(O)c1-c1c(C)cc2c(C(C)C)c(O)c(O)c(C=O)c2c1O
- NF-kB SEAP reporter activity [1, 5]: 0.906
- NF-kB SEAP reporter activity [1, 6]: 0.963
- NF-kB SEAP reporter activity ([2]; agonist: LPS (TLR4) 0.1 ug/mL): 3.69
- NF-kB SEAP reporter activity [2, 7]: 0.908
- NF-kB SEAP reporter activity [2, 8]: 1.15
- NF-kB SEAP reporter activity [2, 9]: 1.2

SMILES: CC[C@H]1CN2CC[C@]3(C(=O)Nc4ccccc43)[C@@H]2C[C@@H]1/C(=C\OC)C(=O)OC
- NF-kB SEAP reporter activity [1, 5]: 0.86
- NF-kB SEAP reporter activity [1, 6]: 1.04
- NF-kB SEAP reporter activity ([2]; agonist: LPS (TLR4) 0.1 ug/mL): 1.21
- NF-kB SEAP reporter activity [2, 7]: 1.05
- NF-kB SEAP reporter activity [2, 8]: 0.949
- NF-kB SEAP reporter activity [2, 9]: 1.03

SMILES: COc1cc2c(c(OC)c1OC)-c1ccc(OC)c(=O)cc1C(NC(C)=O)CC2 (stereo not drawn)
- NF-kB SEAP reporter activity [1, 5]: 2.62
- NF-kB SEAP reporter activity [1, 6]: 1.98
- NF-kB SEAP reporter activity ([2]; agonist: LPS (TLR4) 0.1 ug/mL): 4.93
- NF-kB SEAP reporter activity [2, 7]: 3.47
- NF-kB SEAP reporter activity [2, 8]: 2.44
- NF-kB SEAP reporter activity [2, 9]: 2.52

SMILES: CN1C2CCC1CC(OC(=O)C(CO)c1ccccc1)C2.CN1C2CCC1CC(OC(=O)C(CO)c1ccccc1)C2.O.O=S(=O)(O)O (stereo not drawn)
- NF-kB SEAP reporter activity [1, 5]: 0.838
- NF-kB SEAP reporter activity [1, 6]: 0.986
- NF-kB SEAP reporter activity ([2]; agonist: LPS (TLR4) 0.1 ug/mL): 0.923
- NF-kB SEAP reporter activity [2, 7]: 0.83
- NF-kB SEAP reporter activity [2, 8]: 0.79
- NF-kB SEAP reporter activity [2, 9]: 1.05

SMILES: CC12CCC3C(CCC4=C(O)C(=O)CCC43C)C1CCC2=O (stereo not drawn)
- NF-kB SEAP reporter activity [1, 5]: 0.986
- NF-kB SEAP reporter activity [1, 6]: 1.01
- NF-kB SEAP reporter activity ([2]; agonist: LPS (TLR4) 0.1 ug/mL): 1.17
- NF-kB SEAP reporter activity [2, 7]: 1.21
- NF-kB SEAP reporter activity [2, 8]: 1.07
- NF-kB SEAP reporter activity [2, 9]: 1.23

SMILES: Nc1ncnc2c1ccn2C1OC(CO)C(O)C1O (stereo not drawn)
- NF-kB SEAP reporter activity [1, 10]: 0.147
- NF-kB SEAP reporter activity [1, 11]: 0.247
- NF-kB SEAP reporter activity ([3]; agonist: LPS (TLR4) 0.1 ug/mL): 0.531
- NF-kB SEAP reporter activity [3, 7]: 0.19
- NF-kB SEAP reporter activity [3, 8]: 0.0753
- NF-kB SEAP reporter activity [3, 9]: 0.156

SMILES: Cl.NCCc1ccc(S(=O)(=O)F)cc1
- NF-kB SEAP reporter activity [1, 5]: 1.07
- NF-kB SEAP reporter activity [1, 6]: 1.23
- NF-kB SEAP reporter activity ([2]; agonist: LPS (TLR4) 0.1 ug/mL): 1.6
- NF-kB SEAP reporter activity [2, 7]: 1.01
- NF-kB SEAP reporter activity [2, 8]: 1.03
- NF-kB SEAP reporter activity [2, 9]: 1.9
